Several values for one entry are separate records, joined by “and”; a condition that tells them apart may be missing. Identical values can stand only once. Results filed as inconclusive are left out. Activity calls are given as the source filed them. Calls follow the shape of the dose curve; as a rule, active = well fitted cell-killing curve with a large enough effect in the repeat runs; inconclusive = weak or mixed curves, or effect the other way; inactive = flat fitted curve, though single readings scatter.

This passage reports Potency results from PubChem BioAssay (Tox21).

The nature of experiment [1]: cAMP Responsive Elements (CRE) small molecule antagonists, cell-based qHTS assay: qHTS cell viability counter screen (AID 2060913). Also: nearly all actives have a fitted effect of over 40% in size. The method, boiled down:
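Cytotoxicity counter screen multiplexed with the CRE-bla antagonist read: HEK293T cells in DMEM with dialyzed FBS and 25 mM HEPES were treated 3 hrs under 0.25 uM final NKH477, then viability measured by CellTiter-Glo luminescence.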
(qHTS replaces the single test concentration by a dilution series.)

A short description of experiment [2]: cAMP Responsive Elements (CRE) small molecule agonists, cell-based qHTS assay: qHTS cell viability counter screen (AID 2060914). Also: nearly all actives have a fitted effect of over 50% in size. Put shortly: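 Cytotoxicity counter screen multiplexed with the CRE-bla reporter assay in HEK 293T cells: 3 h compound exposure at 37 °C, followed by CellTiter-Glo luminescence measured in the same wells.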
Potency is read from the fitted curve at half-maximal effect.

Regarding `Nc1nc(N)nc(-c2cc(Cl)ccc2Cl)n1`, the Potency result in experiment [1] and in experiment [2] was “inactive” each time.

Consider `Cn1c(NCCN(CCO)CCCc2ccc([N+](=O)[O-])cc2)cc(=O)n(C)c1=O`, for which the Potency result in experiment [1] and in experiment [2] was “inactive” each time.

Regarding `CC[N+](CC)(CCNC(=O)C(=O)NCC[N+](CC)(CC)Cc1ccccc1Cl)Cc1ccccc1Cl`, the Potency entry in experiment [1] and in experiment [2] was “inactive” each time.

Consider `Nc1nc(-c2ccc([N+](=O)[O-])cc2)cs1`, for which the Potency entry in experiment [1] and in experiment [2] was “inactive” throughout.

Turning to `C1=C\CC/C=C\CC/C=C\CC/1`, the Potency entry in experiment [1] and in experiment [2] was “inactive” in each case.

Take `O=C(Nc1ccccc1)c1ccccc1O`: the Potency result in experiment [1] and in experiment [2] was “inactive” throughout.

For the molecule `C=C1[C@H]2CC[C@@H]3[C@H]2C(C)(C)CCC[C@]13C`, the Potency entry in experiment [1] and in experiment [2] was “inactive” each time.

Consider `CCCCCCCCOCCC#N`, for which the Potency result in experiment [1] and in experiment [2] was “inactive” in each case.

As to `C1COCO1`, the Potency entry in experiment [1] and in experiment [2] was “inactive” in each case.

Regarding `OCc1cccc(Oc2ccccc2)c1`, the Potency result in experiment [1] and in experiment [2] was “inactive” each time.

Take `Nc1c(S(=O)(=O)O)cc(Br)c2c1C(=O)c1ccccc1C2=O`: the Potency entry in experiment [1] and in experiment [2] was “inactive” each time.

On to `CC(C)NCC(O)COc1cccc2[nH]ccc12` (configuration not stated), for which the Potency entry in experiment [1] and in experiment [2] was “inactive” each time.

With `CC(C)[C@@H]1CC[C@@H](C)CC1=O`, the Potency entry in experiment [1] and in experiment [2] was “inactive” in each case.

Regarding `Cc1nc2ccccc2c(=O)o1`, the Potency entry in experiment [1] and in experiment [2] was “inactive” throughout.

Take `Cc1ccc(S)cc1`: the Potency entry in experiment [1] and in experiment [2] was “inactive” in each case.

As to `CC/C=C\C/C=C\C/C=C\CCCCCCCC(=O)O`, the Potency result in experiment [1] and in experiment [2] was “inactive” each time.

`Cc1cccc(CN2CCN(C(c3ccccc3)c3ccc(Cl)cc3)CC2)c1` (configuration not stated): the Potency entry in experiment [1] and in experiment [2] was “inactive” throughout.

Turning to `CN(C)C=O`, the Potency entry in experiment [1] and in experiment [2] was “inactive” throughout.

Take `COC1=C(OC)C(=O)C(CCCCCCCCCCO)=C(C)C1=O`: the Potency result in experiment [1] and in experiment [2] was “inactive” in each case.

Turning to `CCCCOc1ccc(N)cc1`, the Potency result in experiment [1] and in experiment [2] was “inactive” each time.

Consider `Cc1ccc2c(c1)OCC(=O)CO2`, for which the Potency entry in experiment [1] and in experiment [2] was “inactive” each time.

Turning to `CC[C@H]1OC(=O)[C@H](C)[C@@H](O[C@H]2C[C@@](C)(OC)[C@@H](O)[C@H](C)O2)[C@H](C)[C@@H](O[C@@H]2O[C@H](C)C[C@H](N(C)C)[C@H]2O)[C@](C)(O)C[C@@H](C)C(=O)[C@H](C)[C@@H](O)[C@]1(C)O`, the Potency result in experiment [1] and in experiment [2] was “inactive” in each case.

`CN(Cc1ccc(C(C)(C)C)cc1)Cc1cccc2ccccc12`: the Potency result in experiment [1] and in experiment [2] was “inactive” throughout.

Consider `CCC(C(=O)OCCOCCN(CC)CC)c1ccccc1` (configuration not stated), for which the Potency entry in experiment [1] and in experiment [2] was “inactive” each time.

Take `COC(=O)c1ccc(O)cc1`: the Potency result in experiment [1] and in experiment [2] was “inactive” throughout.

Take `Oc1ccc(/C=C/c2cc(O)cc(O)c2)cc1`: the Potency entry in experiment [1] and in experiment [2] was “inactive” in each case.

As to `CCCCCCCCSCCO`, the Potency entry in experiment [1] and in experiment [2] was “inactive” each time.

Consider `CCO/C([O-])=N/c1c[n+](N2CCOCC2)no1`, for which the Potency result in experiment [1] and in experiment [2] was “inactive” each time.

On to `C[N+]1(C)CCCC(OC(=O)C(O)(c2ccccc2)c2ccccc2)C1` (configuration not stated), for which the Potency entry in experiment [1] and in experiment [2] was “inactive” throughout.

As to `Cc1ccc([N+](=O)[O-])c(N)c1`, the Potency entry in experiment [1] and in experiment [2] was “inactive” each time.

As to `CCOC(C)(C)C`, the Potency result in experiment [1] and in experiment [2] was “inactive” throughout.

On to `O=C(O)CNC(=O)c1ccc([N+](=O)[O-])cc1`, for which the Potency entry in experiment [1] and in experiment [2] was “inactive” each time.

Turning to `Cc1ccccc1N=Nc1ccc(N=Nc2c(O)ccc3ccccc23)c(C)c1`, the Potency entry in experiment [1] and in experiment [2] was “inactive” in each case.

Take `O=C(/C=C/c1ccccc1)OCc1ccccc1`: the Potency entry in experiment [1] and in experiment [2] was “inactive” throughout.

On to `COC(=O)C1=C(C)NC(C)=C(C(=O)OCC(C)=O)C1c1ccccc1[N+](=O)[O-]` (configuration not stated), for which the Potency result in experiment [1] and in experiment [2] was “inactive” throughout.

Regarding `CC(C)CCCCCCc1ccc(OCCOCCO)cc1`, the Potency entry in experiment [1] and in experiment [2] was “inactive” each time.

`CC(=O)c1cnccn1`: the Potency entry in experiment [1] and in experiment [2] was “inactive” in each case.

For the molecule `CCCCCCOC(=O)CCCCC(=O)OCCCCCC`, the Potency result in experiment [1] and in experiment [2] was “inactive” throughout.

Regarding `CNC[C@H](O)c1cccc(O)c1`, the Potency entry in experiment [1] and in experiment [2] was “inactive” each time.

`Cc1nnc(C(=O)NC(C)(C)c2nc(C(=O)NCc3ccc(F)cc3)c(O)c(=O)n2C)o1`: the Potency entry in experiment [1] and in experiment [2] was “inactive” throughout.

On to `CCCOc1ccc(C(=O)OCCN(CC)CC)cc1N`, for which the Potency entry in experiment [1] and in experiment [2] was “inactive” in each case.

As to `COC(=O)CC(=O)C(C)(C)C`, the Potency result in experiment [1] and in experiment [2] was “inactive” throughout.

On to `CCCCN(CCCC)C(C(N)=O)c1ccc(OC)cc1` (configuration not stated), for which the Potency entry in experiment [1] and in experiment [2] was “inactive” throughout.

`CN1[C@@H]2CC[C@H]1CC(OC(=O)C(O)c1ccccc1)C2` (some centres not stated): the Potency entry in experiment [1] and in experiment [2] was “inactive” throughout.

With `CC(C)(C)C(=O)CC(=O)C(C)(C)C`, the Potency result in experiment [1] and in experiment [2] was “inactive” each time.

With `Cc1cccc(O)c1C`, the Potency result in experiment [1] and in experiment [2] was “inactive” in each case.

`CCCOc1ccccc1-c1nc2n[nH]nc2c(=O)[nH]1`: the Potency result in experiment [1] and in experiment [2] was “inactive” in each case.

For the molecule `C=C(C)C(=O)OCC(O)CO` (configuration not stated), the Potency entry in experiment [1] and in experiment [2] was “inactive” in each case.

Turning to `COC(=O)OC`, the Potency entry in experiment [1] and in experiment [2] was “inactive” in each case.

`CCCCCOC(=O)c1ccc(O)cc1`: the Potency result in experiment [1] and in experiment [2] was “inactive” each time.

As to `O=C(Cl)c1cccc([N+](=O)[O-])c1`, the Potency entry in experiment [1] and in experiment [2] was “inactive” throughout.

Turning to `CCCCNc1c(C(=O)OCC)c(C)nc2c1cnn2CC`, the Potency entry in experiment [1] and in experiment [2] was “inactive” each time.

In the case of `CC(C)(C)c1cc(C(C)(C)C)c(O)c(C(C)(C)C)c1`, the Potency entry in experiment [1] and in experiment [2] was “inactive” each time.

As to `Nc1ccc(C(=O)N2CC3CC(CN(Cc4ccccc4)C3)C2)cc1`, the Potency entry in experiment [1] and in experiment [2] was “inactive” throughout.

For the molecule `CC1(C)[C@@H]2CC[C@@]1(C)[C@H](O)C2`, the Potency entry in experiment [1] and in experiment [2] was “inactive” each time.

Take `CCCCCCCCCCCCCCCC[N+](C)(C)Cc1ccccc1`: the Potency is 63.1 µM (active) and 49.4 µM (active) and 33.5 µM (active) in experiment [1]; 70.8 µM (active) and 44.1 µM (active) and 26.6 µM (active) in experiment [2].
